As usually defined, the inhibition is the change of the read-out against control, counted positive when it falls.

The record followed here is PubChem BioAssay.

Active and inactive are the calls of the source.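 How the source made its calls, unless noted: active means visual image review flags a hit and inhibition of aggregation exceeds 20%; inconclusive means visual hit but inhibition at or below 20%; inactive means no hit on visual image review.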

Assay [1] can be described thus: inhibitors of TNFa-induced NFkB p65 translocation, primary screen, imaging, HUVEC, MLSMR starter and 10KST1 sets (AID 438;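 active means inhibition above 20% together with a positive visual image hit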;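 further: compound added about 3h40 before a 20 min TNFalpha stimulation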;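 on inhibition: signal is the nuclear over cytoplasmic p65 intensity ratio per well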). The conditions noted are these: HUVEC TNFa-induced p65 nuclear translocation; cell count: measured here: nuclei count (cytotoxicity indicator), at 2.08 µM; inhibition: at 2 µM, stronger effect = higher value, 0% TNFa-plus-vehicle, 100% no-TNFa wells.
The nature of assay [2]: inhibitors of mutant huntingtin aggregation, primary screen, imaging, exon1htt(103Q)mCFP cells, high-content imaging (AID 483).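 Further: compound exposure lasted 3 days before fixation.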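 On nuclei count: percent of the per-plate median nuclei count of sample wells.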 Conditions: exon1htt(103Q)mCFP cell line, aggregate imaging, at 2 µM; inhibition of aggregation: stronger effect = higher value; nuclei count: measured here: cell count, toxicity.
The nature of assay [3]: inhibitors of E-selectin induction by TNFa, primary screen, imaging, HUVEC, immunofluorescence, MLSMR starter and 10KST1 sets (AID 487;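 active means visually confirmed hit in the image check and inhibition above 20%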;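 on inhibition: signal is fraction of cell area covered by stained E-selectin grains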;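 on nuclei count: 100% = median nuclei count of all wells on the same plate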). Conditions: HUVEC TNFalpha-induced E-selectin immunofluorescence imaging, at 2 µM; inhibition: stronger effect = higher value; nuclei count: measured here: cell number, toxicity.
Assay [4] addresses Voltage-gated potassium channel subunit beta-2 (Rattus norvegicus) (UniProt P62483). In words: KvBeta enzyme negative modulators, primary screen, biochemical, NADPH fluorescence (AID 622;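 active means fluorescence slope higher than the sample average by over 3 SD, cut at about -0.22 in these data, passing the limit was not always enough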;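 further: slope of raw intensity against log time taken from 70 to 1610 s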). The conditions noted are these: recombinant KvBeta, 4-cyanobenzaldehyde reduction, at 10 µM, stronger effect = higher value.
For assay [5] the target is unchanged. The assay is described as follows: KvBeta positive modulators, primary screen, biochemical, NADPH fluorescence (AID 623;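 active means NADPH fluorescence slope more negative than the mean of all samples by about 3 SD, 99.7% confidence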;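 further: fluorescence intensity change per second fitted from 20 to 320 s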). The conditions noted are these: Recombinant KvBeta, NADPH fluorescence decrease slope, 10 min; at 10 µM; stronger effect = lower value.
In assay [6] the target is Alpha-2C adrenergic receptor (Homo sapiens) (UniProt P18825). In words: modulators of alpha2C/GIRK thallium flux, primary screen, cell-based, HEK293 alpha2C/GIRK1/2 (AID 624;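 active means fluorescence slope after compound addition differing from the mean of all screened samples at 99.7% confidence, in either direction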;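 further: slope of fluorescence ratio to pre-addition baseline per second over 15 to 24 s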). Conditions: thallium flux BTC fluorescence, at 10 µM, actives lie on both sides.
Alpha-2C adrenergic receptor (Homo sapiens), sequence (P18825 whole entry, looked up): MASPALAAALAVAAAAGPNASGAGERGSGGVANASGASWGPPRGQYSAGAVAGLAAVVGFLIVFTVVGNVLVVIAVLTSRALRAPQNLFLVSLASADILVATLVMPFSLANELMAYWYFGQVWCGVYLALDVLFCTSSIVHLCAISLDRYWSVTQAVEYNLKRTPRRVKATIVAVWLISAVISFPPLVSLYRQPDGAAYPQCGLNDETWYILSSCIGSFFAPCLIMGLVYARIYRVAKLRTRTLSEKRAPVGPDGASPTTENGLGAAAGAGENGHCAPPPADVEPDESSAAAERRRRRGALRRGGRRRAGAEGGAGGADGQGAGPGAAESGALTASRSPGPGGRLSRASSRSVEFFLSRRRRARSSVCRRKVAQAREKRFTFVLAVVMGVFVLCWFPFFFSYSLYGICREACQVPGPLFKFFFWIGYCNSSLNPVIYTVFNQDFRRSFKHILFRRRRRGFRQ
Assay [7] in a line: inhibitors of Sendai virus-induced IRF3 signaling, primary screen, TLR/RLR signaling modifier project, cell-based, Sendai virus stimulus, luciferase, 10K MLSCN set (AID 602276;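 active means inhibition at or above 50% at 10 µM; inactive means inhibition below 50%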;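 further: firefly luciferase from ISG56 promoter only with Renilla not read in this screen; 0% = Sendai virus plus DMSO and 100% = medium plus DMSO without virus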). Conditions: HEK293 RL24 IRF3 luciferase reporter, at 10 µM, stronger effect = higher value. For orientation: In a reporter assay the amount or activity of a reporter protein is the signal.
Assay [8] can be described thus: inhibitors of poly I:C-induced TLR3 signaling, primary screen, cell-based, poly I:C stimulus, luciferase, 10K MLSCN set (AID 602277;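 active means inhibition of the reporter signal at or above 50%; inactive means inhibition below 50%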). Conditions: HEK293-TLR3 RL24 IRF3 luciferase reporter, at 10 µM, stronger effect = higher value.

Voltage-gated potassium channel subunit beta-2 (Rattus norvegicus), sequence (P62483 whole entry, looked up): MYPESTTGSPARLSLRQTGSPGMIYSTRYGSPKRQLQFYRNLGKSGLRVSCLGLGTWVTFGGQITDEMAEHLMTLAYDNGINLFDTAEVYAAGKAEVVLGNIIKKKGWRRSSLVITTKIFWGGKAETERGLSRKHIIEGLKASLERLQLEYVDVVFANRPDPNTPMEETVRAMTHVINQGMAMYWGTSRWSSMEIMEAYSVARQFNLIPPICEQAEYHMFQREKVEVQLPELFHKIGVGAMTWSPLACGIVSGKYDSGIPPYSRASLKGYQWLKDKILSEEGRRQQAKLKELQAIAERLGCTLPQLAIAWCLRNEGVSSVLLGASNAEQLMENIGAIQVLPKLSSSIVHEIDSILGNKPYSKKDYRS

For the compound `Cn1c(=O)c2c(nc3sccn32)n(C)c1=O`, the cell count in assay [1] is 463. The inhibition in assay [1] is 12.5% (inactive); in assay [3], 29.8% (inactive); in assay [7], 9.58% (inactive); in assay [8], 23.1% (inactive). Further, in assay [2], the inhibition of aggregation is 5.1% (inactive). Further, the nuclei count in assay [2] turned out to be 100%; in assay [3], 108%. Further, in assay [4], the fluorescence slope is -0.455 (inactive). The NADPH fluorescence slope in assay [5] was 7.5e-05 (inactive). In assay [6], the slope was 0.00599 (inactive).
As to `Cc1cc(Oc2ccccc2)nc(-c2ccccc2)n1`, in assay [1], the cell count stood at 763. For the same compound, the inhibition in assay [1] was 4.4% (inactive); in assay [3] it was 62.8% (active); in assay [7], -19.4% (inactive); in assay [8], -47.5% (inactive). Moreover, in assay [2], the inhibition of aggregation was -2.1% (inactive). For the same compound, the nuclei count stood at 99.1% in assay [2] and 70.6% in assay [3]. In addition, the fluorescence slope in assay [4] is -0.484 (inactive). The NADPH fluorescence slope in assay [5] is -8.7e-05 (inactive). In assay [6], the slope is 0.00573 (inactive).
In the case of `O=C(CSc1nc(-c2ccco2)cc(C(F)(F)F)n1)NCCCn1ccnc1`, the cell count in assay [1] was found to be 674. The inhibition in assay [1] was -1.9% (inactive); in assay [3] it was -43.1% (inactive); in assay [7], -4.59% (inactive); in assay [8], 13.6% (inactive). Moreover, the inhibition of aggregation in assay [2] is 2.9% (inactive). Also, the nuclei count in assay [2] was 119%; in assay [3], 113%. Also, the fluorescence slope in assay [4] is -0.537 (inactive). Moreover, the NADPH fluorescence slope in assay [5] is 2.4e-05 (inactive). Moreover, the slope in assay [6] is 0.0076 (inactive).
With `Cc1ccc2c(C)nc(Nc3nc(CSc4nnnn4-c4ccccc4)cc(=O)[nH]3)nc2c1`, the cell count in assay [1] turned out to be 352. Moreover, the inhibition in assay [1] is -3.8% (inactive); in assay [3], -54.7% (inactive); in assay [7], 8.72% (inactive); in assay [8], -4.56% (inactive). Also, in assay [2], the inhibition of aggregation was -22.3% (inactive). Moreover, the values for the nuclei count in assay [2] and in assay [3] were 100% and 101%, respectively. For the same compound, the fluorescence slope in assay [4] was -0.6 (inactive). The NADPH fluorescence slope in assay [5] is -3.4e-05 (inactive). Further, the slope in assay [6] is 0.00691 (inactive).
Turning to `CCN1CCN(c2ncnc3c2oc2nc(C)c4c(c23)CC(C)(C)OC4)CC1`, the cell count in assay [1] is 476. The inhibition in assay [1] is -2.9% (inactive); in assay [3], -35.5% (inactive); in assay [7], -6.53% (inactive); in assay [8], 30.5% (inactive). In addition, the inhibition of aggregation in assay [2] is 0.7% (inactive). The nuclei count came to 102% in assay [2] and 116% in assay [3]. Moreover, the fluorescence slope in assay [4] is -0.472 (inactive). Moreover, the NADPH fluorescence slope in assay [5] is -2.5e-05 (inactive). Further, the slope in assay [6] was 0.00388 (inactive).
In the case of `COc1ccc(S(=O)(=O)N2Cc3ccccc3CC2C(=O)Nc2ccc(O)cc2)cc1OC` (centres undefined), in assay [1], the cell count came out at 772. In addition, the inhibition was -2.9% (inactive) in assay [1], -42.8% (inactive) in assay [3], 8.15% (inactive) in assay [7] and 29.5% (inactive) in assay [8]. Moreover, the inhibition of aggregation in assay [2] was -7.4% (inactive). Also, the nuclei count was 119% in assay [2] and 114% in assay [3]. In addition, the fluorescence slope in assay [4] was -0.556 (inactive). Also, the NADPH fluorescence slope in assay [5] was -6e-05 (inactive). Besides, in assay [6], the slope was 0.0071 (inactive).
In the case of `O=C(c1ccco1)N1CCN(/C(=N/S(=O)(=O)c2cccs2)c2ccccc2Cl)CC1`, the cell count in assay [1] was determined as 852. The inhibition in assay [1] is -5.6% (inactive); in assay [3], 33.2% (inactive); in assay [7], -2.11% (inactive); in assay [8], 12.2% (inactive). Also, the inhibition of aggregation in assay [2] is 2.4% (inactive). Moreover, the figures for the nuclei count in assay [2] and in assay [3] were 103% and 95.1%, respectively. For the same compound, the fluorescence slope in assay [4] is -0.491 (inactive). Besides, in assay [5], the NADPH fluorescence slope is -5.1e-05 (inactive). In assay [6], the slope is 0.00477 (inactive).
Regarding `CCCS(=O)(=O)NCCc1cc2cc(C)c(C)cc2[nH]c1=O`, the cell count in assay [1] is 321. Further, the inhibition in assay [1] is -18.8% (inactive); in assay [3] it was -16.4% (inactive); in assay [7], 4.21% (inactive); in assay [8] it was -4.55% (inactive). In assay [2], the inhibition of aggregation was 4.2% (inactive). In addition, the nuclei count in assay [2] was determined as 84.9%; in assay [3] it was 106%. In addition, the fluorescence slope in assay [4] was -0.587 (inactive). The NADPH fluorescence slope in assay [5] was -7.5e-05 (inactive). Besides, the slope in assay [6] is 0.0056 (inactive).
With `O=C(NCc1cccnc1)c1ccccn1`, in assay [1], the cell count worked out at 354. Besides, the inhibition is -11% (inactive) in assay [1], -18.1% (inactive) in assay [3], 3.99% (inactive) in assay [7] and -3.56% (inactive) in assay [8]. The inhibition of aggregation in assay [2] is -7.8% (inactive). Moreover, the results for the nuclei count in assay [2] and in assay [3] were 113% and 108%, respectively. In assay [4], the fluorescence slope is -0.466 (inactive). Besides, the NADPH fluorescence slope in assay [5] was -4.5e-06 (inactive). For the same compound, in assay [6], the slope is 0.00661 (inactive).
